# Source: ChEMBL document CHEMBL3988442, “University of Dundee, Small-Polar-MMV Screening Library” (2021)
# The whole screen tested about 66,000 compounds, of which about 960 (1.5%) showed an effect of 50% or more. The list comes from a sample in which strong results are over-represented; it also holds similar structures and randomly drawn compounds.
# Test system: Trypanosoma brucei
# Assay: Trypanosoma brucei 72 hour study
# Format: functional, organism-based
# Design: scale not given: in the data most compounds retested in dose-response had high values
structure (smiles),measurement,setting,value
Br.CCOc1ccc(Br)cc1C1CCCN1 (stereo unspecified),Percent Effect,"30 µM, 30.03 µM",-44.26%
CC(C)OCCCN(CC(=O)N1CCNCC1)C(=O)c1ccc(F)cc1.O=C(O)C(F)(F)F,Percent Effect,"30 µM, 30.03 µM",-6.979%
CC(C)Nc1nc(N2CCOCC2)nc2c1CN(Cc1ccoc1)CC2,Percent Effect,"30 µM, 30.03 µM",8.067%
Cc1nc(CN2CCc3nc(NC(C)C)nc(C)c3C2)cs1,Percent Effect,"30 µM, 30.03 µM",1.176%
Cc1nc(CN2CCc3nc(N4CCCC4)nc(NC(C)C)c3C2)cs1,Percent Effect,"30 µM, 30.03 µM",98.38%
CN(CCOc1ccc(Cl)cc1)Cc1ccc(S(=O)(=O)N(C)C)o1,Percent Effect,"30 µM, 30.03 µM",-22.42%
Cn1nc(-c2ccc(Cl)cc2)c(Br)c1C(=O)O,Percent Effect,"30 µM, 30.03 µM",-21.18%
Cc1cccc(CN2C(=O)CCC23CCN(C(=O)N2CCCC2)CC3)n1.O=C(O)C(F)(F)F,Percent Effect,"30.3 µM, […]",-18.36%
Cc1cc(NCc2ccc(CO)cc2)n2nc(C)cc2n1,Percent Effect,"30 µM, 30.03 µM",21.61%
Cc1cc(NCc2cccnc2)n2nc(C)cc2n1,Percent Effect,"30 µM, 30.03 µM",51.67%
Cc1cc(NCc2ccc(O)cc2)n2nc(C)cc2n1,Percent Effect,"30 µM, 30.03 µM",9.404%
COCCN1CCc2ncnc(-c3ccccc3)c2CC1.O=C(O)C(F)(F)F,Percent Effect,"30.3 µM, […]",-87.22%
NC(=O)c1cccc(OCC(=O)NS(=O)(=O)c2ccc3c(c2)CCC3)c1,Percent Effect,"30.3 µM, […]",-4.37%
CCc1ncc(CN(C)C(=O)Nc2cccnc2N2CCCC2)s1,Percent Effect,"30 µM, 30.03 µM",50.09%
CN(Cc1ccco1)C(=O)Nc1cccnc1N1CCCC1,Percent Effect,"30.3 µM, […]",18.63%
CN(Cc1ccsc1)C(=O)Nc1cccnc1N1CCCC1,Percent Effect,"30 µM, 30.03 µM",-52.54%
O=C(O)C(F)(F)F.O=C(c1cc[nH]n1)N1CCC2(CC1)CC(Oc1cccnc1)CO2 (stereo unspecified),Percent Effect,"30 µM, 30.03 µM",-3.949%
COc1cc(CNC(=O)CNc2cc(Cl)ccc2OC)ccn1,Percent Effect,"30 µM, 30.03 µM",-27.18%
COc1ccc(Cl)cc1NCC(=O)NCc1cccnc1OC,Percent Effect,"30.3 µM, […]",74.82%
same,Percent Effect,"10 mM, 10 mM as filed; unlikely as a test dose",-40.14%
COc1ccc(Cl)cc1NCC(=O)NCCNc1ncccn1,Percent Effect,"30.3 µM, […]",-3.8%
same,Percent Effect,"10 mM, 10 mM as filed; unlikely as a test dose",-45.51%
CS(=O)(=O)NCc1nnc2n1CCN(Cc1cccs1)CC2.O=C(O)C(F)(F)F,Percent Effect,"30.3 µM, […]",-150.1%
Cc1ccc(N2CCC3(CC2)COCCN(c2nccs2)C3)nn1.O=C(O)C(F)(F)F.O=C(O)C(F)(F)F,Percent Effect,"30 µM, 30.03 µM",-12.93%
Cc1ccc(C(=O)N2CCC3(CC2)COC(COc2cccnc2)C3)o1.O=C(O)C(F)(F)F (stereo unspecified),Percent Effect,"30 µM, 30.03 µM",51.84%
CCS(=O)(=O)N1CCC2(CC1)COC(COc1cccnc1)C2.O=C(O)C(F)(F)F (stereo unspecified),Percent Effect,"30.3 µM, […]",1.349%
O=C(O)C(F)(F)F.O=C(c1ccccn1)N1CCC2(CC1)COC(COCC1CC1)C2 (stereo unspecified),Percent Effect,"30 µM, 30.03 µM",39.74%
Cc1ccc(C(=O)N2CCC3(CC2)COC(COc2ccccn2)C3)o1.O=C(O)C(F)(F)F (stereo unspecified),Percent Effect,"30.3 µM, […]",15.32%
O=C(c1ccccn1)N1CCC2(CC1)COC(COc1cccnc1)C2 (stereo unspecified),Percent Effect,"30 µM, 30.03 µM",52.19%
CCOCC1CC2(CCN(C(=O)c3ccccn3)CC2)CO1.O=C(O)C(F)(F)F (stereo unspecified),Percent Effect,"30.3 µM, […]",13.92%
O=C(O)C(F)(F)F.O=C([C@H]1CCCO1)N1CCCC2(COCCN(c3ccccc3)C2)C1 (stereo partly specified),Percent Effect,"30.3 µM, […]",-14.49%
c1ccc(C(CC2CN(Cc3c[nH]cn3)CCO2)c2ccccc2)cc1 (stereo unspecified),Percent Effect,"30.3 µM, […]",18.17%
CC(=O)N1C[C@@H](c2ccsc2)[C@@H]2CN(Cc3ccccc3C)CC[C@@H]21,Percent Effect,"30.3 µM, […]",-10.13%
CC(=O)N1CCCn2nc(CNS(=O)(=O)N3CCCCCC3)cc2C1,Percent Effect,"30 µM, 30.03 µM",-5.109%
CC(=O)N1CCCn2nc(CNC(=O)N3CCCCC3)cc2C1,Percent Effect,"30 µM, 30.03 µM",-45.6%
COC(=O)NCc1cc2n(n1)CCCN(C(C)=O)C2,Percent Effect,"30 µM, 30.03 µM",54.27%
O=C(c1cccs1)N1CCC2(C1)c1ccccc1S(=O)(=O)N2CC1CC1 (stereo unspecified),Percent Effect,"30 µM, 30.03 µM",16.77%
CSCC(=O)NC(Cc1ccc(C)cc1)c1ccccn1 (stereo unspecified),Percent Effect,"30 µM, 30.03 µM",-45.46%
CCCC(=O)NC(Cc1ccc(C)cc1)c1ccccn1 (stereo unspecified),Percent Effect,"30 µM, 30.03 µM",-30.99%
Cc1ccc(CC(NC(=O)CN(C)C2CC2)c2ccccn2)cc1 (stereo unspecified),Percent Effect,"30 µM, 30.03 µM",99.62%
O=C(O)C(F)(F)F.c1csc(CN2C[C@H](OCC3CC3)[C@H]3COC[C@H]32)n1,Percent Effect,"30.3 µM, […]",-56.8%
Cc1cc(C)n(C2CN(CC(O)c3cc(F)ccc3F)C2)n1 (stereo unspecified),Percent Effect,"30.3 µM, […]",7.425%
same,Percent Effect,"10 mM, 10 mM as filed; unlikely as a test dose",-39.98%
CCN1C(=O)CCC12CCCN(Cc1ccc(F)cc1)CC2.O=C(O)C(F)(F)F (stereo unspecified),Percent Effect,"30.3 µM, […]",-27.1%
C[C@H]1CN(C(=O)N(C)C)C[C@@]12CCN(c1ccsc1)C2=O,Percent Effect,"30.3 µM, […]",-235.1%
C[C@@H]1CN(C(=O)NC2CC2)C[C@]12CCN(c1ccsc1)C2=O,Percent Effect,"30 µM, 30.03 µM",50.13%
C[C@@H]1CN(C(=O)c2ccsc2)C[C@]12CCN(c1ccsc1)C2=O,Percent Effect,"30 µM, 30.03 µM",49.54%
Cc1ccnn1CCC(=O)N1CCCC1c1cc2cccnc2[nH]1.Cl (stereo unspecified),Percent Effect,"30.3 µM, […]",-12.68%
Cc1cccc(CN2C[C@@H]3COC[C@]3(CNC(=O)c3ccno3)C2)n1.O=C(O)C(F)(F)F.O=C(O)C(F)(F)F,Percent Effect,"30 µM, 30.03 µM",26.49%
Cc1nc(N2CCCC2)ncc1-c1cc(O)nc(N2CCCC2)n1,Percent Effect,"30 µM, 30.03 µM",64.4%
Cc1nc(N2CCCC2)ncc1-c1cc(O)nc(N2CCCCC2)n1,Percent Effect,"30.3 µM, […]",-25.67%
Cc1nc(N2CCCCC2)ncc1-c1cc(O)nc(N2CCCCC2)n1,Percent Effect,"30.3 µM, […]",-25.73%
CCOCC1CN(C(=O)c2cccn2C)Cc2cnn(CC3CC3)c21.O=C(O)C(F)(F)F (stereo unspecified),Percent Effect,"30 µM, 30.03 µM",19.58%
CCOCC1CN(S(=O)(=O)N(C)C)Cc2cnn(CC)c21.O=C(O)C(F)(F)F (stereo unspecified),Percent Effect,"30 µM, 30.03 µM",-21.09%
CCOCC1CN(C(=O)c2cscn2)Cc2cnn(CC3CC3)c21 (stereo unspecified),Percent Effect,"30 µM, 30.03 µM",-19.67%
CCOCC1CN(C(=O)c2cnccn2)Cc2cnn(CC3CC3)c21.O=C(O)C(F)(F)F (stereo unspecified),Percent Effect,"30 µM, 30.03 µM",61.22%
CCOCC1CN(S(=O)(=O)N(C)C)Cc2cnn(C)c21.O=C(O)C(F)(F)F (stereo unspecified),Percent Effect,"30 µM, 30.03 µM",56.34%
CCOCC1CN(S(=O)(=O)N(C)C)Cc2cnn(CC3CC3)c21.O=C(O)C(F)(F)F (stereo unspecified),Percent Effect,"30 µM, 30.03 µM",-18.48%
O=C(CC1CC1)N1CCN(Cc2cccnc2)c2ncccc2C1.O=C(O)C(F)(F)F.O=C(O)C(F)(F)F,Percent Effect,"30.3 µM, […]",-18.28%
C1CCC(CN2Cc3nnn(CC4CC4)c3C(COCC3CC3)C2)C1.O=C(O)C(F)(F)F (stereo unspecified),Percent Effect,"30.3 µM, […]",-7.314%
CCCS(=O)(=O)N1C[C@H]2C[C@H](C(=O)N3CCN(C)CC3)[C@@H](C1)O2.O=C(O)C(F)(F)F,Percent Effect,"30.3 µM, […]",2.556%
